Data on 9 compounds can be found in PubChem BioAssay.

“And” between values parts separate entries of the source, which are not always exact repeats. Identical values can stand only once. The source made the active and inactive calls. Unless noted, how the calls were made is not given here.

The nature of assay [1]: liver-stage malaria parasite growth inhibition, primary screen, cell-based, HepG2, luciferase luminescence, HepG2 viability (AID 624349; in the data active means parasite load remaining mostly below about 12%, no sharp cut-off; inactive means mostly above about 10%;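 further: 100% = mean of DMSO negative control wells on the same plate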). Conditions: P. berghei liver stage in HepG2, luciferase luminescence, concentration not given here; parasite load remaining: stronger effect = lower value; viability: measured here: HepG2 viability without parasites.
Assay [2] in a line: Cy5 fluorescence interference with SSB-bound oligo, artefact control for HCV NS3 helicase inhibitor project, biochemical, NIH Clinical Collection, E. coli SSB (AID 743268).
In assay [3] the test system is Hepatitis C virus NS3 helicase. Kind of assay: HCV NS3 helicase inhibitors, primary screen, biochemical, fluorescence polarization, NIH Clinical Collection (AID 743270). Conditions: NS3 helicase binding to Cy5-dT15 DNA, stronger effect = higher value, concentration not given here. In general terms: Fluorescence polarisation rises when a labelled molecule tumbles more slowly, as on binding a larger partner.

Assay [4] concerns the target Single-stranded DNA-binding protein (Escherichia coli (strain K12)) (UniProt P0AGE0). Kind of assay: E. coli SSB displacement from DNA, counter-screen for HCV NS3 helicase inhibitor project, biochemical, fluorescence polarization, NIH Clinical Collection (AID 743271; in the data active means inhibition above about 28%). Conditions: stronger effect = higher value, concentration not given here. (In general: Counterscreens check selectivity or assay interference.)

The nature of assay [5]: fluorescence interference in NS3h assay format, artefact control for HCV NS3 helicase inhibitor project, biochemical, NIH Clinical Collection (AID 743272).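 Further: HCV NS3 helicase with a Cy5 labelled single stranded DNA probe.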 Conditions: fluorescence interference counterscreen, stronger effect = lower value.
The subject of assay [6] is Neuropilin-2 / VEGF-C interaction (human). Kind of assay: inhibitors of NRP2–VEGF-C binding, biochemical, microplate binding format, z-score (AID 743281). Conditions: microplate NRP2/VEGF-C binding assay; stronger effect = lower value.
A short description of assay [7]: stimulators of nuclear beta-catenin in C2C12, primary screen, imaging, WNT3A-conditioned medium, mouse C2C12, NPC library (AID 1117326; in the data active means nuclear beta-catenin stimulation mostly above about 4.2%, no sharp cut-off; inactive means mostly below about 10%). Conditions: stronger effect = higher value.
A short description of assay [8]: stimulators of insulin release from INS-1E, primary screen, cell-based, 5 mM glucose, NPC library (AID 1117329;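 active means compound raises insulin release from rat beta cells at 5 mM glucose, no numeric limit stated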). Conditions: rat INS-1E insulin secretion, at 10 µM, stronger effect = higher value.
The nature of assay [9]: growth inhibition of GSK3B-pretreated HCT116 cells – cell-based, CellTiter-Glo, 0.2 to 20 µM (AID 1117336;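 active means compounds lowering colon cancer cell viability after pretreatment blocking the GSK3B kinase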). Conditions: HCT116 viability after GSK3B inhibitor, at 20 µM, stronger effect = higher value. On the technique in general: In ATP-based viability assays light output follows the ATP content of the culture.
Assay [10] can be described thus: inhibition of endothelial tube formation, primary screen, imaging, VEGF stimulated, CD31 staining, tube area, NPC library (AID 1117340;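 active means compound that reduces growth-factor-driven endothelial tube area in a mixed cell culture, no cutoff stated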). Conditions: VEGF-stimulated ADSC/ECFC co-culture, at 10 µM, stronger effect = higher value.
Assay [11] in a line: glucagon-like peptide 1 release enhancers, primary assay, NCI-H716 cell line, NPC library (AID 1117341;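 active means compound raises GLP1 secretion from the human gut endocrine cells, with no numeric limit stated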). Conditions: NCI-H716 cells, at 10 µM, stronger effect = higher value.
The nature of assay [12]: HCT116 colon cancer cell growth inhibition, primary screen, CellTiter-Glo luminescence, NPC library (AID 1117342;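 active means compounds that lower survival of HCT116 colon cancer cells in the luminescence readout, no numeric limit stated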). Conditions: at 20 µM (top of the series).
The nature of assay [13]: CellTiter-Glo luminescent readout of SW480 viability loss, NPC library primary (AID 1117343;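 active means compounds that lower viability of the colon cancer cells in the luminescence readout, with no numeric limit stated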). Conditions: CellTiter-Glo luminescence; at 20 µM (top of the series).
Assay [14] can be described thus: decreased DLD-1 cellular survival, CellTiter-Glo luminescent readout, NPC compound collection, primary HTS (AID 1117346;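 active means compounds that lower survival of DLD-1 colon cancer cells in the luminescence readout, no cutoff given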). Conditions: DLD-1 viability, CellTiter-Glo luminescence; at 20 µM (top of the series).

A word on the viability: it is a read-out of living cells in per cent, often relative to untreated cells. In general, inhibition refers to the relative decrease from the control value, in per cent. Take `Cc1[nH]cnc1CN1CCc2c(c3ccccc3n2C)C1=O`: the parasite load remaining in [1] was 109% (inactive). The viability in assay [1] was 87.6%. In addition, the values for the fluorescence ratio in assay [2] and in assay [5] were 0.99 (inactive) and 0.96 (inactive), respectively. The inhibition in assay [3] was -8.32% (inactive); in [4], -4.72% (inactive). Besides, the z-score in assay [6] is 0.471 (inactive). Moreover, the nuclear beta-catenin stimulation was 1.1% (inactive) in assay [7] (at 10 µM) and 1.4% in assay [7] (stimulation, at 2 µM). In addition, the insulin secretion stimulation in assay [8] was 0.5% (inactive). Also, in assay [9], the viability decrease is 10.2% (inactive). In addition, the tube area decrease in assay [10] is 19.5% (inactive). In addition, the GLP1 secretion stimulation in assay [11] is 5.1% (inactive). Besides, the inhibition of viability in [12] is -1.8% (inactive). Besides, the viability decrease (inhibition) is 42.2% (inactive) in assay [13] and 23.8% (inactive) in [14].
On to `COC1=C(OC)C(=O)C(CCCCCCCCCCO)=C(C)C1=O`, for which the parasite load remaining in assay [1] was 97.9% (inactive) and 55.5% (inactive). The viability in assay [1] is 71.1% and 140%. For the same compound, the fluorescence ratio in [2] and in [5] was 0.94 (inactive) in each case. The values for the inhibition in [3] and in [4] were -2.77% (inactive) and 2.98% (inactive), respectively. The z-score in assay [6] is -0.18 (inactive). Further, the nuclear beta-catenin stimulation in assay [7] (at 10 µM) is -0.4% (inactive); in assay [7] (stimulation, at 2 µM), -1.8%. In addition, the insulin secretion stimulation in assay [8] was 2.2% (inactive). Besides, in [9], the viability decrease was 118% (active). The tube area decrease in assay [10] is 66.9% (active). For the same compound, the GLP1 secretion stimulation in [11] is 2.2% (inactive). Moreover, in [12], the inhibition of viability was 94.2% (active). Also, the figures for the viability decrease (inhibition) in assay [13] and in assay [14] were 120% (active) and 82.7% (active), respectively.
With `Cc1nc2ccc(CN(C)c3ccc(C(=O)N[C@@H](CCC(=O)O)C(=O)O)s3)cc2c(=O)[nH]1`, the parasite load remaining in assay [1] was 12.1% (inactive). Further, the viability in [1] amounted to 89.6%. The fluorescence ratio in assay [2] and in assay [5] was 0.88 (inactive) throughout. For the same compound, the inhibition was -4.59% (inactive) in assay [3] and 17.7% (inactive) in [4]. In [6], the call was inactive. Besides, the nuclear beta-catenin stimulation is 61.4% (active) in assay [7] (at 10 µM) and 62.4% in [7] (stimulation, at 2 µM). Besides, in assay [8], the insulin secretion stimulation was -5.7% (inactive). Moreover, in assay [9], the viability decrease was 83.7% (active). Also, the tube area decrease in [10] is 62.5% (active). Moreover, the GLP1 secretion stimulation in assay [11] is 1% (inactive). The inhibition of viability in assay [12] is 78.2% (active). Also, the viability decrease (inhibition) in assay [13] was 117% (active); in assay [14], 56.2% (active).
Consider `CN1CCN(C2=Nc3cc(F)ccc3Cc3ccccc32)CC1`, for which the parasite load remaining in assay [1] is 91.4% (inactive) and 40.9% (inactive). In assay [1], the viability is 62.6% and 67%. For the same compound, the fluorescence ratio in assay [2] was 0.91 (inactive); in assay [5], 0.9 (inactive). The inhibition in assay [3] was -1.97% (inactive); in assay [4] it was 1.97% (inactive). In [6], the z-score is -0.511 (inactive). Besides, the nuclear beta-catenin stimulation in assay [7] (at 10 µM) is -1.1% (inactive); in assay [7] (stimulation, at 2 µM), -3%. Besides, the insulin secretion stimulation in assay [8] is 3.3% (inactive). In addition, the viability decrease in assay [9] is 12.5% (inactive). In addition, in [10], the tube area decrease is 13% (inactive). In assay [11], the GLP1 secretion stimulation is 8% (inactive). For the same compound, the inhibition of viability in assay [12] is 37.7% (inactive). Besides, the viability decrease (inhibition) in assay [13] was 26.9% (inactive); in [14], -2.4% (inactive).
In the case of `CC(C)c1ccc2oc3nc(N)c(C(=O)O)cc3c(=O)c2c1`, the parasite load remaining in assay [1] is 196% (inactive). The viability in assay [1] was 67.7%. Moreover, the results for the fluorescence ratio in assay [2] and in assay [5] were 1.01 (inactive) and 0.99 (inactive), respectively. The inhibition in assay [3] is 2.77% (inactive); in assay [4], 6.06% (inactive). For the same compound, the z-score in assay [6] is 0.737 (inactive). In addition, the nuclear beta-catenin stimulation in assay [7] (at 10 µM) is 0.2% (inactive); in assay [7] (stimulation, at 2 µM) it was -1.6%. In addition, in [8], the insulin secretion stimulation was 3.2% (inactive). Further, in [9], the viability decrease is 8.7% (inactive). The tube area decrease in [10] was 0% (inactive). For the same compound, the GLP1 secretion stimulation in assay [11] was 0.3% (inactive). In [12], the inhibition of viability is -17% (inactive). Also, the viability decrease (inhibition) in assay [13] was 17.9% (inactive); in assay [14], -27.9% (inactive).
For `N#Cc1ccc(C(c2ccc(C#N)cc2)n2cncn2)cc1`, in assay [1], the parasite load remaining was 127% (inactive) and 107% (inactive) and 48.7% (inactive). Also, in assay [1], the viability was 71.5% and 77.2% and 128%. The fluorescence ratio was 1 (inactive) in assay [2] and 0.97 (inactive) in assay [5]. For the same compound, the inhibition in assay [3] is 2.77% (inactive); in assay [4], -1.64% (inactive). The z-score in [6] is -0.196 (inactive). For the same compound, the nuclear beta-catenin stimulation in assay [7] (at 10 µM) was -1.6% (inactive); in assay [7] (stimulation, at 2 µM), 0%. In addition, the insulin secretion stimulation in assay [8] was 0.6% (inactive). Besides, the viability decrease in [9] was -9.1% (inactive). Also, the tube area decrease in [10] was -17.6% (inactive). The GLP1 secretion stimulation in assay [11] was -2.1% (inactive). Also, the inhibition of viability in assay [12] is 9.8% (inactive). Besides, the viability decrease (inhibition) in assay [13] was -2.1% (inactive); in [14], -3.3% (inactive).
Take `CN1CCN(c2c(F)cc3c(=O)c(C(=O)O)cn4c3c2SCC4)CC1`: the parasite load remaining in assay [1] was 99.2% (inactive) and 24.3% (inactive). Moreover, the viability in assay [1] was 91.2% and 66%. Also, the fluorescence ratio in assay [2] is 1.04 (inactive); in assay [5], 0.99 (inactive). Moreover, the values for the inhibition in assay [3] and in [4] were -4.36% (inactive) and -3.18% (inactive), respectively. The result in assay [6] was inactive. Further, the nuclear beta-catenin stimulation is 1.2% (inactive) in [7] (at 10 µM) and -0.2% in [7] (stimulation, at 2 µM). In addition, the insulin secretion stimulation in [8] is 0.05% (inactive). In addition, the viability decrease in assay [9] is 19.8% (inactive). Also, the tube area decrease in assay [10] was -3.6% (inactive). Besides, in assay [11], the GLP1 secretion stimulation was 1.6% (inactive). Also, the inhibition of viability in assay [12] is 7.2% (inactive). Besides, the viability decrease (inhibition) in assay [13] is -18.1% (inactive); in assay [14], 0.6% (inactive).
As for `CC(C)(C)C(O)/C=C/c1ccc2c(c1)OCO2` (centres undefined), the parasite load remaining in [1] is 76% (inactive). Moreover, the viability in [1] amounted to 68%. In addition, the fluorescence ratio in [2] was 0.94 (inactive); in assay [5] it was 0.88 (inactive). Further, the results for the inhibition in assay [3] and in assay [4] were -4.59% (inactive) and -2.76% (inactive), respectively. For the same compound, the z-score in [6] was -0.389 (inactive). For the same compound, the nuclear beta-catenin stimulation in assay [7] (at 10 µM) was 0% (inactive); in assay [7] (stimulation, at 2 µM), 1.5%. In [8], the insulin secretion stimulation is -1.1% (inactive). The viability decrease in assay [9] was -4.45% (inactive). Moreover, the tube area decrease in [10] is -6.4% (inactive). Moreover, in assay [11], the GLP1 secretion stimulation is 1.9% (inactive). In addition, the inhibition of viability in assay [12] is 11.7% (inactive). In addition, the viability decrease (inhibition) is -0.9% (inactive) in assay [13] and -1.3% (inactive) in assay [14].
Regarding `Cc1ccnc2c1NC(=O)c1cccnc1N2C1CC1`, the parasite load remaining in assay [1] is 79.8% (inactive). In addition, the viability in assay [1] was found to be 69.1%. Further, the results for the fluorescence ratio in assay [2] and in assay [5] were 1.05 (inactive) and 1 (inactive), respectively. In addition, the inhibition in assay [3] was 1.98% (inactive); in assay [4], -5.49% (inactive). Also, the z-score in [6] is -1.18 (inactive). In addition, the nuclear beta-catenin stimulation is 0% (inactive) in assay [7] (at 10 µM) and 1.8% in [7] (stimulation, at 2 µM). Moreover, in assay [8], the insulin secretion stimulation was -1.6% (inactive). Also, the viability decrease in assay [9] was -14.3% (inactive). Further, the tube area decrease in [10] was -6.9% (inactive). For the same compound, in assay [11], the GLP1 secretion stimulation is -2% (inactive). Besides, in assay [12], the inhibition of viability was 6.5% (inactive). Further, the viability decrease (inhibition) is -13.1% (inactive) in assay [13] and 13.6% (inactive) in assay [14].
